Test results reported in PubChem BioAssay (NCI).
This is part of a sample that, as a whole, favours compounds with a hit. Of some 79,000 tested, about 15% had one in any assay. Rule as the data show it: active = growth inhibition above about 70%; inactive = the rest.

Experiments:
[1] = NCI Yeast Anticancer Drug Screen. Data for the rad50 strain (AID 155);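 also: 0% = growth of vehicle-only cultures of the same strain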; conditions: S. cerevisiae rad50 strain growth inhibition; at 50.0 µM; active compounds read high
Method in brief: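 Genetically altered yeast (DNA repair pathway); compound treatment; growth inhibition vs vehicle ctrl.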

[2] = NCI Yeast Anticancer Drug Screen. Data for the mec2-1 strain (AID 157); conditions: S. cerevisiae mec2-1 strain, at 50.0 µM, active compounds read high
Method in brief: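 mec2-1 yeast strain, carrying an alteration in DNA damage repair or cell cycle control, was exposed to compounds; growth inhibition was measured relative to vehicle-treated controls.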

[3] = NCI Yeast Anticancer Drug Screen. Data for the sgs1 mgt1 strain (AID 161);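 also: 0% = growth of cultures given vehicle only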; conditions: S. cerevisiae sgs1 mgt1 strain, at 50.0 µM, active compounds read high
Method in brief: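 Yeast cells carrying a defined DNA-repair defect were exposed to test compounds. Growth inhibition was measured relative to vehicle-treated controls.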

[4] = NCI Yeast Anticancer Drug Screen. Data for the cln2 rad14 strain (AID 165);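 also: 0% = growth equal to vehicle treated cultures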; conditions: S. cerevisiae cln2 rad14 strain, at 50.0 µM, active compounds read high
Method in brief: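 Yeast carrying cln2 and rad14 alterations (cell cycle control and DNA damage repair) were exposed to compounds. Growth inhibition was measured against vehicle-treated controls.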

[5] = NCI Yeast Anticancer Drug Screen. Data for the bub3 strain (AID 167); conditions: S. cerevisiae bub3 mutant strain, at 50.0 µM, active compounds read high
Method in brief: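 Yeast carrying a defined mutation is treated with each compound, and growth is compared with that of vehicle-exposed cells to give inhibition.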

[6] = NCI Yeast Anticancer Drug Screen. Data for the mlh1 rad18 strain (AID 175); conditions: S. cerevisiae mlh1 rad18 strain growth inhibition; at 50.0 µM; active compounds read high
Method in brief: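 Growth inhibition of the yeast strain was measured after compound exposure and expressed relative to vehicle-treated controls. The strain carries defined defects in DNA damage repair.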

Measured: growth inhibition

O=C(OCCNC(=O)N1CCOCC1)OCCNC(=O)N1CCOCC1
inactive: [1] -16.8% | [2] -2% | [3] -8.55% | [4] 40.6% | [5] -3.2% | [6] 11.3%

Clc1nc(Cl)c2ncn(C3CCCO3)c2n1 (stereo not given)
inactive: [1] -23.1% | [2] -10% | [3] 14.7% | [4] -40% | [5] 44% | [6] 4.95%

CC(=O)Nc1ccc2c(c1)Cc1c(F)cc(F)cc1-2
inactive: [1] 35.9% | [2] -9% | [3] 19.6% | [4] 16.1% | [5] 21.9% | [6] 39.8%

CC(O)CN(CC(C)O)S(=O)(=O)c1ccc(N)cc1 (stereo not given)
inactive: [1] -9.15% | [2] -14.2% | [3] -0.45% | [4] -9.3% | [5] 13.8% | [6] -2%

CN1CCCCC1CCO (stereo not given)
inactive: [1] -1.4% | [2] 6.7% | [3] -11.2% | [4] 15.9% | [5] 3.25% | [6] 14.1%

O=S(O)CCCCCSSSCCCCCS(=O)O
inactive: [1] 8.2% | [2] 8.8% | [3] -2.8% | [4] -10.4% | [5] 9.05% | [6] 44.7%

C=CCOC(=O)CC(=O)OCC=C
inactive: [1] 0.6% | [2] 1.7% | [3] 0.35% | [4] -4% | [5] 3.05% | [6] -5.9%

Oc1c(O)c(Cc2ccccc2)c(Cc2ccccc2)c(Cc2ccccc2)c1Cc1ccccc1
inactive: [1] 40.7% | [2] -19.8% | [3] 23.3% | [4] -44.2% | [5] -7.15% | [6] 12.8%

Clc1ccc(CSc2cnnc(SCc3ccc(Cl)c(Cl)c3)c2SCc2ccc(Cl)c(Cl)c2)cc1Cl
inactive: [1] 1.2% | [2] 5.15% | [3] 3.9% | [4] -5.9% | [5] -0.8% | [6] 17.1%

CN(C=O)C1CCC2C3CC=C4CC(OC=O)CCC4(C)C3CCC21C (stereo not given)
inactive: [1] 1.35% | [2] 11.3% | [3] 3.85% | [4] 5.95% | [5] -2.9% | [6] -2%

CCCCC1C/C=C/C=C/C=C/C=C/C(OC2OC(C)C(O)C(N)C2O)CC2OC(O)(CC(O)CC3OC3/C=C/C(=O)O1)CC(O)C2C(=O)O (stereo not given)
inactive: [1] 30.6% | [2] 9.5% | [3] 2.75% | [4] 17.6% | [5] -1.7% | [6] 11.2%

COc1ccc(Nc2nnc(-c3nsc4ccccc34)s2)cc1
inactive: [1] -2.5% | [2] -28.4% | [3] -37.9% | [4] 22.2% | [5] -27.9% | [6] -24.9%

Cc1ccc(Cl)cc1NC(=S)N(C)C
inactive: [1] 15.9% | [2] 16.1% | [3] 34.7% | [4] 3.75% | [5] 50.2% | [6] 24.5%

COc1ccc(/C=C/C(=O)c2ccc(Br)cc2)cc1
inactive: [1] -33.4% | [2] -67.5% | [3] -34.2% | [4] 2.75% | [5] -14.4% | [6] -44.3%

C[S+](C)c1ccc(Cl)cc1
inactive: [1] -1.45% | [2] -6.65% | [3] -21.2% | [4] 17.9% | [5] 11.3% | [6] 8.25%

CCCCCCC(=O)C(N)Cc1ccccc1 (stereo not given)
inactive: [1] 0.45% | [2] -27.1% | [3] 3.7% | [4] 8.2% | [5] -1.1% | [6] 20%

S=C1Cc2c(-c3ccccc3)cc(-c3ccc(Cl)cc3)nc2-c2ccccc2N1
inactive: [1] 8.75% | [2] -3.85% | [3] 5.65% | [4] 2.55% | [5] 6.75% | [6] -4.25%

CC(C)(C)NO
inactive: [1] 7.3% | [2] -0.85% | [3] 7.65% | [4] 3.4% | [5] 13.6% | [6] -3.8%

O=C(O)c1c[nH]c(=O)[nH]c1=O
inactive: [1] 1.25% | [2] -5.4% | [3] 1.25% | [4] -5.55% | [5] 0.65% | [6] -7.5%

O=C1OC([C@H](O)c2cccnc2)c2ccccc21 (stereo not given in full)
inactive: [1] -17.1% | [2] -24.9% | [3] -39.4% | [4] -22.9% | [5] -26.1% | [6] -21.6%
